High-throughput results as filed in PubChem.
A selection: hits, their analogues and other compounds. The true share with any hit is near 1.1%.
MOR-DOR inv ag = inverse agonists of MOR-DOR heterodimerization, primary screen, cell-based, luminescence | cell-based MOR-DOR heterodimer luminescence, inverse agonism | inhibition, % at 9.3 µM | hit rate 0.21% among 340,000; in the data active = inhibition above about 22%, passing the limit was not always enough
HTR5A inv ctr = HTR5A inverse agonists in luminescence cell assay, primary screen, counter-screen for OPRM1-OPRD1 heterodimer inverse agonist project, full-deck HTS; 5-hydroxytryptamine receptor 5A (Homo sapiens), P47898; HTR5A cell line, inverse agonism; inhibition, % at 9.3 µM; hit rate 0.083% among 340,000; AID 504634, 2011; in the data active = inhibition mostly above about 23%, no sharp cut-off; inactive = mostly below about 18%
HTR5A ag ctr = HTR5A agonists in luminescence cell assay, primary screen, counter-screen for OPRM1-OPRD1 heterodimer agonist project, full-deck HTS; cell-based; activation, % at 9.3 µM; hit rate 0.61% among 340,000; AID 504692, 2011; in the data active = activation mostly above about 9.5%, no sharp cut-off; inactive = mostly below about 7.6%
MOR-DOR ag = agonists of OPRM1-OPRD1 heterodimerization, primary screen, cell-based, luminescence | cells | AID 504326, 2011 | activation, % at 9.3 µM | hit rate 0.3% among 340,000
Bfl-1 A1 inh = caspase 3/7 activation in MEF A1-2A-BIM cells, primary screen, A1 inhibitor project, cell-based, luminescence, HTS | caspase activation, % (no concentration beside the values) | hit rate 0.066% among 330,000 | Caspase-Glo 3/7 luminescence, 3 h; percent of clofoctol response, vehicle zero;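 active = over half of replicate activation scores above 10%, or exactly half above 10 with the replicate mean above 10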
OPRM1-D1 ag cf = agonists of MOR-DOR heterodimerization, confirmation, cell-based, luminescence | cells, luminescence complementation | shares compounds with MOR-DOR ag | hit rate 45% among 830 | AID 504904, 2011 | activation, % at 9.3 µM
HTR5A ag counter = HTR5A agonists in cells, counter-screen for OPRM1-OPRD1 heterodimer agonist project, cell-based, luminescence; shares compounds with MOR-DOR ag; HTR5A agonist counterscreen; activation, % at 9.3 µM; hit rate 8% among 830; in the data active = activation above about 17%
Large screens that a line does not name were inactive (follow-up assays come after a bar, where shown). Cut-off read from the data, not from the text of the source, unless noted: active = activation above about 18%; inactive = the rest.

CCOC(=O)C1(CCCc2ccccc2)CCN(Cc2cnc(C)s2)CC1	MOR-DOR ag 105.5 | OPRM1-D1 ag cf inactive | HTR5A ag counter inactive
CCOC(=O)c1sc2nc(SCC(=O)NCc3ccco3)n(Cc3ccccc3)c(=O)c2c1C	MOR-DOR ag 150.3 | OPRM1-D1 ag cf inactive | HTR5A ag counter inactive
CCN(CCO)Cc1csc2ccc(Br)cc12	none
COc1ccc(C(CNC(=O)c2ccc(S(=O)(=O)N(C)C)cc2)N(C)C)cc1 (centres undefined)	MOR-DOR ag 95 | OPRM1-D1 ag cf 105 | HTR5A ag counter inactive
CCOC(=O)C1=C(C)N(CCCC(=O)O)C(=O)NC1c1ccccc1OS(=O)(=O)c1ccccc1[N+](=O)[O-] (centres undefined)	MOR-DOR ag 55.6 | OPRM1-D1 ag cf inactive | HTR5A ag counter inactive
O=C(Nc1ncc(Cc2ccc(SC(F)F)cc2)s1)c1ccc(OC(F)F)cc1	MOR-DOR ag 19 | OPRM1-D1 ag cf inactive | HTR5A ag counter inactive
COCc1c(C(=O)N/N=C/c2cccc3ccccc23)nnn1-c1nonc1N	MOR-DOR ag 26.7 | OPRM1-D1 ag cf inactive | HTR5A ag counter inactive
CCC(=O)c1ccc(N2CCN(S(=O)(=O)c3ccccc3)CC2)c(F)c1	MOR-DOR ag 20.7 | OPRM1-D1 ag cf inactive | HTR5A ag counter inactive
CCOc1cc(C2c3c(oc4ccccc4c3=O)C(=O)N2c2nccs2)ccc1O (centres undefined)	MOR-DOR ag 24.5 | OPRM1-D1 ag cf inactive | HTR5A ag counter inactive
CCOC(=O)C1(CCCc2ccccc2)CCN(Cc2cn(CC)nc2C)CC1	MOR-DOR ag 315.4 | OPRM1-D1 ag cf 19.6 | HTR5A ag counter inactive
CN(C)CCCN(C(=O)c1ccc(S(=O)(=O)N2CCc3ccccc3C2)cc1)c1nc2c(F)cc(F)cc2s1	MOR-DOR ag 341.2 | OPRM1-D1 ag cf 395.9 | HTR5A ag counter inactive
COc1ccc(NC(=O)CSc2nnc(NC(=O)c3ccco3)s2)cc1	none
O=C1C(=O)c2ccc(-c3ccccc3)cc2-c2ccccc21	MOR-DOR ag 25.9 | OPRM1-D1 ag cf inactive | HTR5A ag counter inactive
Cc1ccccc1N1CC(O)(c2ccccc2)[N+]2=C1SCC2 (centres undefined)	MOR-DOR ag 217.6 | OPRM1-D1 ag cf 222.6 | HTR5A ag counter inactive
O=C1C=C(NCCc2cc(Br)c(O)c(Br)c2)C(=O)c2ncccc21	MOR-DOR ag 36 (no result: Bfl-1 A1 inh) | OPRM1-D1 ag cf inactive | HTR5A ag counter inactive
CC1=C(C(=O)OCc2ccccc2)C(c2ccccc2OS(=O)(=O)c2ccccc2[N+](=O)[O-])NC(=O)N1CCCC(=O)O (centres undefined)	none (no result: MOR-DOR inv ag, HTR5A inv ctr, HTR5A ag ctr, MOR-DOR ag)
Cc1cc(NC(=O)C(C)SCC(=O)OC(C)C(=O)Nc2ccc(F)cc2Cl)no1 (centres undefined)	none
Nc1nccnc1C(=O)OCC(=O)c1ccc[nH]1	none
Cc1ccc(N2CCN(C(=S)c3ccc(-c4cccc([N+](=O)[O-])c4)o3)CC2)cc1	none
N#Cc1ccc(C(=O)NNC(=O)c2ccncc2)cc1	none
O=C(NCCCN1CCOCC1)c1cc(-c2ccc(Cl)s2)nc2ccccc12	none
CC(=O)n1cc(N(C(=O)CCl)c2ccc(Cl)cc2)c2ccccc21	none (no result: MOR-DOR inv ag, HTR5A inv ctr, HTR5A ag ctr, MOR-DOR ag)
CN1C(=O)C(O)(CC(=O)c2cccc(-n3cccc3)c2)c2ccccc21 (centres undefined)	none
CCOC(=O)C1=C(C)N(CCCCCC(=O)O)C(=O)NC1c1ccccc1OS(=O)(=O)c1ccc(C)cc1 (centres undefined)	MOR-DOR ag 57.4 | OPRM1-D1 ag cf inactive | HTR5A ag counter inactive
O=C(CSc1nnc(-c2cccnc2)o1)Nc1cccc(F)c1	none
C[C@@H](NC(=O)c1nc[nH]c1C(=O)NCc1ccc(CNC(=O)OC(C)(C)C)cc1)c1ccccc1	none
Cc1ccc(NC(=O)CNCC(c2ccccc2)N(C)C)cc1F (centres undefined)	MOR-DOR ag 40 | OPRM1-D1 ag cf inactive | HTR5A ag counter inactive
Brc1ccc(COc2cccc3cccnc23)cc1	none (no result: MOR-DOR inv ag, HTR5A inv ctr, HTR5A ag ctr, MOR-DOR ag)
COc1ccc2[nH]c3c(N4CCc5ccccc5C4)ncnc3c2c1	MOR-DOR ag 19.6 | OPRM1-D1 ag cf inactive | HTR5A ag counter inactive
